This is a sample that favours compounds with a hit; in the whole collection about 3.8% have one here.
B2AR arrestin ag – qHTS assay of beta-arrestin-biased ligands of beta2-adrenergic receptor: NCGC Sytravon Library Screen; HTLA Tango cells, beta-arrestin recruitment, luciferase luminescence, 18 h; Potency, µM (top dose mostly 46.1 µM), most hits filed as activators; 44,000 tested, under 10 active; Beta-2 adrenergic receptor (Homo sapiens), P07550;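 further: potency means the concentration at half of the fitted maximal effect; 0% = DMSO and full agonism = EC100 isoproterenol or metaproterenol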
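Receptor–beta-arrestin recruitment read by tTA-responsive luciferase: compound titrations (up to 46 µM) incubated 18 h with Tango cells, then luminescent substrate 15 min at room temperature. Concentration-response fits classified by r2, efficacy and activity.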
DRV1 agonist – qHTS for Agonists of Human Resolvin D1 Receptor DRV1; CHO-K1 GPR32 beta-arrestin PathHunter luminescence, 90 min; zero percent set by DMSO-only wells; hit rate 2.5% among 48,000; Probable G-protein coupled receptor 32 (Homo sapiens), O75388; activation, % at 76.9 µM;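 active means activation of at least 60% and not above a set upper limit, about 1 call in 100 departs from these limits; inconclusive means activation of 40% to 60%, or above that upper limit; inactive means activation under 40%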; further: 0% is about no effect
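Beta-arrestin recruitment read-out: luminescence from complemented beta-Gal in CHO-K1 GPR32 PathHunter cells, measured 1 h after detection reagent at ambient temperature following 90 min compound exposure at 37 °C; DMSO served as basal (EC0) control.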
SKOV3 invasion – Primary qHTS assay for Inhibitors of ovarian cancer metastasis using an organotypic tumor microenvironment (TME) model. SKOV3ip1-GFP adhesion/invasion on 3D omental model, fluorescence. Potency, µM (highest dose often 45.8 µM), without a hit: at the highest dose activity change, negative = inhibition, actives largely listed as inhibitors. hit rate 0.1% among 46,000. AID 1963576, 2024;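 further: potency means the concentration at half of the fitted maximal effect; plate controls were DMSO wells for no effect and tomatine positive control wells for full effect; nearly all actives have a fitted effect of over 65% in size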
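Adhesion/invasion was scored as fixed GFP-labeled SKOV3ip1 cell counts (488/509 nm), normalized to DMSO and tomatine controls. Cancer cells in serum-free medium, with four compound doses (0.36-46 umol/L), sat 2 hr at RT then 16 hr at 37 C on a 48 hr fibroblast/mesothelial/ECM culture.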
NTMT1 inh – Primary qHTS for Inhibitors of N-terminal methyltransferase 1 (NTMT1): MTaseGlo Assay; Potency, µM (highest dose often 114 µM), for the others: at the top dose activity change, negative = inhibition, actives largely listed as inhibitors; AID 1645870, 2021; hit rate 2.5% among 59,000; NTMT1 MTase-Glo SAH luminescence, purified enzyme; N-terminal Xaa-Pro-Lys N-methyltransferase 1 (Homo sapiens), Q9BV86;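 further: potency means the concentration at half of the fitted maximal effect; plate controls were DMSO vehicle for no effect and no enzyme for full effect; nearly all actives have a fitted effect of over 65% in size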
Target sequence (Q9BV86 whole entry, looked up): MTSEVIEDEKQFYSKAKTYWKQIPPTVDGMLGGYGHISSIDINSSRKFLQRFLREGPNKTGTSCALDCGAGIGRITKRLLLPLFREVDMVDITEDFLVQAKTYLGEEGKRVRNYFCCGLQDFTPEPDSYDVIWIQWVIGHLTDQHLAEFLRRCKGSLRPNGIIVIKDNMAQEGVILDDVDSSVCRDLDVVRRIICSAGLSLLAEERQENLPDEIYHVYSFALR
PTAP-TSG101 blk – qHTS Validation Assay for Inhibitors of HIV-1 Budding by Blocking the Interaction of PTAP/TSG101: Sytravon Library Screen | Tumor susceptibility gene 101 protein (Homo sapiens), Q99816 | Fluorescence polarization, FITC-PTAP peptide/Tsg101, 20 min | Potency, µM (doses to about 115 µM), usual class: inhibitors | 44,000 tested, under 10 active | AID 1347069, 2019; further: potency means the concentration at half of the fitted maximal effect; 0% is about no effect
Target sequence (Q99816 whole entry, looked up): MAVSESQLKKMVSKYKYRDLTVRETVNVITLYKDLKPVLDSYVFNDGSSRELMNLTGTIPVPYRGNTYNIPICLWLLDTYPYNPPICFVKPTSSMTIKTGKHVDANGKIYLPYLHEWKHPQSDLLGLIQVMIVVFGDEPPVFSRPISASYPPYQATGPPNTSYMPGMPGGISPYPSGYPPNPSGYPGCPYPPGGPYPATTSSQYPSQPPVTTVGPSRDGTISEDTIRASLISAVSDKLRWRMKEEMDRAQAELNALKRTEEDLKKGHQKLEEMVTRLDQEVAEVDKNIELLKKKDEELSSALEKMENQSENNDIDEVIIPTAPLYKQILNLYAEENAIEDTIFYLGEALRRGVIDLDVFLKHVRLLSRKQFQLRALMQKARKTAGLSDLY
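qHTS FP binding, 20 min r.t.: 10 uM Tsg101 domain + 50 nM FITC-PTAP peptide, pH 7.5 HEPES buffer with TCEP and EDTA.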
GALK inhibitor – qHTS Assay for Inhibitors of Human Galactokinase (GALK): NCGC Sytravon Library Screen | Potency, µM (doses to about 57.5 µM), for the others: at the highest dose activity, negative = inhibition, usual class: inhibitors | AID 1347072, 2019 | 44,000 tested, under 10 active | recombinant GALK, Kinase-Glo ATP luminescence, 1 h | P51570;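 further: plate controls were full GALK reaction for no effect and reaction lacking GALK for full effect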
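5 nM GALK with 35 µM ATP and 100 µM galactose in HEPES pH 8.0, MgCl2, NaCl, DTT, BSA; 1 h RT reaction, remaining ATP detected by Kinase-Glo Plus luminescence after 10 min; qHTS concentration series.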
Starred values were filed as active, the others as inactive; i = inactive; ? = inconclusive; . = no result shown; ! = repeats disagree; [ ] = remark or other dose. Unless noted, the call rests on the fitted dose curve; in most records, active means well fitted curve in the direction sought with a large enough effect; inconclusive means small, poorly fitted or top-dose-only effect, or another doubt; inactive means no such curve, though single readings can be large; an effect the other way counts as inactive or inconclusive.

SMILES	B2AR arrestin ag	DRV1 agonist	SKOV3 invasion	NTMT1 inh	PTAP-TSG101 blk	GALK inhibitor
CCn1cc(C(=O)N2CCN(c3ccccc3)CC2)c(=O)c2cc(S(=O)(=O)N(C)C3CCCCC3)ccc21	i	25.1	11.9%	13.5%	i	7.4%
CCN(CC)C(=O)Cn1c(=O)cc(C)c2c(C)nn(-c3cccc(Cl)c3C)c21	i	94.0*	-3.3%	6.5%	i	1.6%
Nc1nc(=S)c2[nH]cnc2[nH]1	.	-50.8	-28.2%	3.55µM*	.	.
CCN(CC)c1cc(C)c2cc(NC(=O)c3cccc(F)c3)ccc2n1	i	92.4*	-5.7%	?	i	0.0%
CCC1CN(C(=O)N2CCC(C(=O)NCc3cccs3)CC2)c2ccccc2O1 (stereo unspecified)	i	-6.9	-3.7%	4.8%	i	1.0%
c1ccc(CN2CCC3(CCCc4ccccc43)CC2)cc1	.	-23.0	.	.	.	.
Cc1ccc(CCNC(=O)c2ccc(CNS(=O)(=O)c3ccc(F)cc3)cc2)cc1	i	-13.5	i	-1.3%	i	-1.4%
CCOC(=O)C1CCN(C(=O)C(C)(C)NC(=O)Nc2ccc([N+](=O)[O-])cc2)CC1	.	.	.	-3.0%	.	.
Cc1ccc(-n2ncc(C(=O)NCCN3CCC(Cc4ccccc4)CC3)c2C2CCN(C(=O)OC(C)(C)C)CC2)cc1	i	-24.7	?	89.1µM*	i	0.8%
CC(C)NCC(O)c1ccc2ccccc2c1 (stereo unspecified)	.	68.2*	.	?	.	.
COc1ccc(Cn2c(C(=O)O)c(CNCCc3cc(OC)ccc3OC)c3ccc(C)cc32)cc1	i	106.0*	5.8%	-0.6%	i	?
COC(=O)c1scc(-c2ccc(C)cc2)c1S(=O)(=O)Nc1cc(OC)c(OC)c(OC)c1	i	-5.9	i	89.1µM*	i	1.2%
COc1ccccc1N1CCN(c2nc3c(S(=O)(=O)c4ccc(C)c(C)c4)nnn3c3ccc(Cl)cc23)CC1	i	3.8	0.6%	3.6%	i	1.6%
Cc1cccc(CNS(=O)(=O)c2ccc(-c3coc(C)n3)cc2)c1	i	98.5*	i	-12.1%	i	1.7%
N[C@H](Cc1ccccc1)C(=O)Nc1ccc(Cl)cc1C(=O)c1ccc[nH]1	.	.	.	28.2µM*	.	.
O=c1cc[nH]c(=S)[nH]1	.	67.7*	.	?	.	.
COc1ccc(CC(=O)Nc2sc3c(c2C(=O)Nc2cccc(Cl)c2)CCCCC3)cc1	i	16.7	?	19.4%	i	0.0%
O=[S+]([O-])(Nc1ccc(C2CCNCC2)cc1)c1ccc(NCc2ccc(Br)cc2O)cc1	.	.	.	50.1µM*	.	.
C=C1CC[C@@H]2[C@](C)(CO)[C@H](O)CC[C@@]2(C)[C@@H]1C/C=C1/C(=O)OCC1O (stereo partly specified)	.	.	.	4.4%[57.5 µM]	.	.
Cc1cccc(NC(=O)CSc2nc3ccc(NC(=O)COc4ccccc4F)cc3s2)c1	i	-3.9	-7.0%	15.7%	i	2.5%
COc1cccc(CN2c3ccccc3-c3nc(SCC(=O)Nc4ccccc4Cl)ncc3S2(=O)=O)c1	i	3.7	0.7%	7.6%	i	1.8%
O[C@@H](COc1cccc2ncccc12)CN1CCN(C2c3ccccc3[C@@H]3[C@H](c4ccccc42)C3(F)F)CC1 (stereo partly specified)	.	7.9	-19.6%	79.4µM*!	.	.
O=C(CSc1cn(CCNC(=O)c2c(F)cccc2F)c2ccccc12)Nc1ccc2c(c1)OCCO2	i	68.5*	i	0.4%	i	-1.5%
CC(=O)c1ccc(N2CCN(S(=O)(=O)c3ccc4c(c3)n(C)c(=O)n4C)CC2)cc1	.	.	.	14.8%	.	.
CNC(=O)CN(CCN(CCN(CC(=O)[O-])CC(=O)NC)CC(=O)[O-])CC(=O)[O-].O.[Gd+3]	.	11.5	.	7.4%[57.5 µM]	.	.
SMILES	B2AR arrestin ag	DRV1 agonist	SKOV3 invasion	NTMT1 inh	PTAP-TSG101 blk	GALK inhibitor
COc1ccc(-c2nnc(SCC(=O)N3CCC(C)CC3)o2)cc1	i	78.0*	0.0%	-2.0%	i	1.6%
O=S(=O)(Nc1nc2ccccc2s1)c1ccc(NCc2ccc(Br)cc2O)cc1	.	.	.	28.2µM*	.	.
COc1cc(CN(C(=O)c2ccc(C)cc2)C2CCS(=O)(=O)C2)cc(OC)c1OC (stereo unspecified)	i	-12.6	2.7%	10.3%	i	-1.0%
Cc1ccc2ccc3cc(C(=O)N4CCN(c5ccccc5F)CC4)nc3c2[nH]1	i	-1.0	-18.0%	-1.0%	i	-4.4%
CC(C)(C)CC(=O)OCC(=O)[C@@]1(O)CC[C@H]2[C@@H]3CCC4=CC(=O)C=C[C@]4(C)[C@H]3[C@@H](O)C[C@@]21C	.	119.3*	.	12.7%[57.5 µM]	.	.
Cc1cc2c(C(C)C)c(O)c(O)c(C=O)c2c(O)c1-c1c(C)cc2c(C(C)C)c(O)c(O)c(C=O)c2c1O	.	-19.4	-13.4%	20µM*!	.	.
CC(=O)c1ccc(NS(=O)(=O)c2cccc(S(=O)(=O)c3ccc(Cl)cc3)c2)cc1	i	61.4*	3.9%	?	i	-7.4%
CSc1ccc(CNC(=O)Cn2nc(N3CCN(c4ccccc4)CC3)ccc2=O)cc1	i	94.5*	7.1%	?	i	-0.7%
CCN(CC)CCNC(C(=O)OCCC(C)C)c1ccccc1 (stereo unspecified)	.	-3.0	.	?	.	.
Cn1ncc(Cl)c1-c1cc(C(=O)NC(CN)Cc2ccc(F)c(F)c2)oc1Cl (stereo unspecified)	.	.	.	3.3%	.	.
COc1ccc(Cn2c(C(=O)O)c(CNCCc3ccco3)c3ccc(C)cc32)cc1	i	103.9*	i	-3.0%	i	-1.4%
CCN(CC)CCOCCOC(=O)C1(c2ccccc2)CCCC1	.	5.5	.	10µM*	.	.
Cc1cccc(CNc2ncnc3ccc(-c4cccc(C)c4)cc23)c1	.	.	.	-0.8%	.	.
O=C(CC1N=C2c3ccccc3N=C(SCc3ccc(Cl)cc3)N2C1=O)NCCc1ccccc1 (stereo unspecified)	i	73.8*	-2.2%	-1.3%	i	-1.3%
CC(C)c1ccccc1Cc1cc(C(=O)Nc2ccc(S(=O)(=O)c3ccccc3C(C)(C)C)cc2)c(O)c(O)c1O	.	.	-23.7%	70.8µM*!	.	.
COc1ccc(CNC(=O)c2cc3ccccn3n2)cc1OC	i	-7.8	-6.2%	.	i	-2.2%
Brc1ccc(-c2nc3ccccn3c2Nc2ccc3c(c2)OCCO3)o1	i	-16.4	-35.8%	?	?	1.1%
Nc1c2c(nc3c1CCC3)CCCC2	.	-2.6	.	16.3%[57.5 µM]	.	.

Screening results (PubChem BioAssay)
